Hits are enriched below; roughly 2.2% of the tested compounds scored in any of these assays.
Nrf2 activator: Nrf2 pathway activation | AREc32 ARE-luciferase reporter (MCF7-derived line), luminescence, 24 h | Potency, µM (series often up to 46.1 µM), inactives show at the highest dose activation, hits mostly activators | 0.31% of 410,000 active; note: % of control where 0% means no effect; nearly all actives have a fitted effect of over 65% in size
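AREc32 cells carrying an ARE-driven firefly luciferase reporter were seeded at 1000 cells/well in OPTI-MEM with 5% FBS, then exposed to compound for 24 hr at 37 deg C. Luminescence was read with Steady-Glo after 30 min at RT.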
Nrf2 inh: Nrf2 pathway inhibition; A549 ARE-Fluc reporter, luciferase luminescence, 18-24 h; Potency, µM (titrated, usually from 46 µM), for inactives: at the highest dose activity change, negative = inhibition, actives largely listed as inhibitors; 2.1% of 360,000 active; note: % is set by controls: 0 for no effect and ±100 for the full control effect; nearly all actives have a fitted effect of over 60% in size
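In this cell-based qHTS, ARE-driven firefly luciferase in A549 cells reports Nrf2 activity; the luminescent signal after BugLite lysis is the measured value, with a prior CellTiter-Fluor read for cell health.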
Pin1 inhibitor: inhibitors of human Pin1 | Q13526 | Pin1 FP peptide displacement, HiFluor488, 10 min | Potency, µM (titrated, usually from 115 µM), for the others: at the top dose activity, negative = inhibition, hits mostly inhibitors | 0.009% of 390,000 active; active = well fitted inhibition curve with a large enough effect in the polarisation, with a control signal flat, not every such curve was filed as active; inconclusive = small, poorly fitted or top-dose-only effect, or effect the other way, or a change in a side signal; inactive = no such curve, though single readings can be large or run the other way; the % refers to the polarisation; note: % is set by controls: 0 for no effect and ±100 for the full control effect
Target sequence (Q13526 whole entry, looked up): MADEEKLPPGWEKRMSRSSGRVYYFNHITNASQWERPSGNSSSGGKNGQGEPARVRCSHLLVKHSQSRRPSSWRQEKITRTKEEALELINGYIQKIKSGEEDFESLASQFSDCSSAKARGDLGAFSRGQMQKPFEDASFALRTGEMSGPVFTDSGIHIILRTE
A549 viability: kills or reduces viability of A549 cells in Nrf2 counter-screen; A549 ARE-Fluc cells, CellTiter-Fluor viability, 18-24 h; Potency, µM (series often up to 46 µM), for inactives: top-dose activity change, negative = cytotoxicity, usual class: inhibitors; 0.16% of 390,000 active; note: % is set by controls: 0 for no effect and ±100 for the full control effect
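Cytotoxicity counterscreen: CellTiter-Fluor fluorescence was measured in A549 ARE_Fluc cells after 18-24 h of compound exposure in a concentration series. The subsequent BugLite luminescent read reports ARE-luciferase activity.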
* = called active by the depositor. Unless noted, calls come from the whole dose curve; as a rule, active = well fitted curve in the direction sought with a large enough effect; inconclusive = small, poorly fitted or top-dose-only effect, or another doubt; inactive = no such curve, though single readings can be large; an effect the other way counts as inactive or inconclusive. Potency is the fitted concentration of half-maximal effect.

How did O=C(NCc1cccnc1)c1ccc(NC(=O)c2cccc([N+](=O)[O-])c2)cc1 do in these assays?
Nrf2 activator: 1%; Nrf2 inh: 4.6µM*; Pin1 inhibitor: 10%; A549 viability: 4%

How did Fc1cccc(/C=N/Nc2ccccn2)c1 do in these assays?
Nrf2 activator: 7.1µM*; Nrf2 inh: inconclusive; Pin1 inhibitor: 1%; A549 viability: 1%

How did COC(=O)CCCN1C(=O)c2cccc3cccc(c23)C1=O do in these assays?
Nrf2 activator: 13µM*; Nrf2 inh: 1%; Pin1 inhibitor: 6%; A549 viability: 1%

What do the screens show for `CC(=O)Nc1ccc(S(=O)(=O)Nc2ccc(Cc3ccncc3)cc2)cc1`?
Nrf2 activator: 0%; Nrf2 inh: inconclusive; Pin1 inhibitor: 0%; A549 viability: 1%

How did Cc1ccc(S(=O)(=O)Nc2cccc3cccnc23)cc1 do in these assays?
Nrf2 activator: inconclusive; Nrf2 inh: 6.5µM*; Pin1 inhibitor: -7%; A549 viability: -25%

How did O=C(Nc1cccc(Cl)c1)c1nc[nH]c1C(=O)NCCCCNC(=O)c1[nH]cnc1C(=O)Nc1cccc(Cl)c1 do in these assays?
Nrf2 activator: -1%; Nrf2 inh: 9%; Pin1 inhibitor: -4%; A549 viability: -1%

How did Cc1ccc(O)c(NC(=O)c2cc(C)no2)c1 do in these assays?
Nrf2 activator: 13µM*; Nrf2 inh: inconclusive; Pin1 inhibitor: 1%; A549 viability: 1%

Results for CNc1nc(-c2ccccn2)nnc1-c1ccccc1 ?
Nrf2 activator: 3%; Nrf2 inh: 11µM*; Pin1 inhibitor: 5%; A549 viability: inconclusive

What do the screens show for `CC(Sc1nn(-c2ccc(F)cc2)c(=S)s1)C(=O)c1c(N)n(C)c(=O)n(C)c1=O` (stereo not drawn)?
Nrf2 activator: 3%; Nrf2 inh: inconclusive; Pin1 inhibitor: 1%; A549 viability: -5%

What do the screens show for `Cc1ccc(NC(=O)CCS(=O)(=O)c2cc3c(cc2Cl)NC(=O)CO3)cc1`?
Nrf2 activator: 0%; Nrf2 inh: -13%; Pin1 inhibitor: 0%; A549 viability: -3%

What do the screens show for `COc1ccccc1-c1nnc(SCC(=O)c2ccc(F)cc2)n1-c1ccccc1`?
Nrf2 activator: 3%; Nrf2 inh: -19%; Pin1 inhibitor: 13%; A549 viability: -12%

Results for CCOc1ccc(N2C(=O)c3[nH]nc(-c4ccc(OC)cc4)c3C2c2cccs2)cc1 (stereo not drawn) ?
Nrf2 activator: -1%; Nrf2 inh: 23µM*; Pin1 inhibitor: 27%; A549 viability: inconclusive

Results for CC(=O)c1c(C)[nH]c(C(=O)CSc2nc3ccccc3n2C)c1C ?
Nrf2 activator: 2%; Nrf2 inh: 15µM*; Pin1 inhibitor: 21%; A549 viability: -3%

What do the screens show for `CC(=O)c1cccc(NC(=O)c2noc3c2CSc2ccccc2-3)c1`?
Nrf2 activator: 1%; Nrf2 inh: 13%; Pin1 inhibitor: 0%; A549 viability: -5%

Results for Cc1ccc(OC(C)C(=O)Nc2ccncc2)cc1C (stereo not drawn) ?
Nrf2 activator: 0%; Nrf2 inh: inconclusive; Pin1 inhibitor: 0%; A549 viability: 11%

How did Cc1ccc(NS(=O)(=O)c2ccc3c(c2)N(C)CCO3)cc1 do in these assays?
Nrf2 activator: 3%; Nrf2 inh: 26µM*; Pin1 inhibitor: 2%; A549 viability: -6%

How did COc1ccc2ccccc2c1C(=O)/C=C\c1ccoc1 do in these assays?
Nrf2 activator: 13µM*; Nrf2 inh: 11%; Pin1 inhibitor: -4%; A549 viability: -3%

What do the screens show for `Cc1cc(Cl)ccc1OCC(=O)Nc1ccncc1`?
Nrf2 activator: -1%; Nrf2 inh: 23µM*; Pin1 inhibitor: -10%; A549 viability: -1%

Results for CC(C)=CC(=O)Oc1ccc(C(=O)N(C)c2ccccc2I)cc1 ?
Nrf2 inh: 7%; Pin1 inhibitor: -1%; A549 viability: -1%

What do the screens show for `COc1ccc(CCNC(=O)Cn2c(=O)cc(C(F)(F)F)c3c(C)nn(C)c32)cc1OC`?
Nrf2 activator: 0%; Nrf2 inh: -19%; Pin1 inhibitor: 7%; A549 viability: 6%

Results for COc1ccc(-c2noc(CCCC(=O)NC3CCCCC3)n2)cc1 ?
Nrf2 activator: -1%; Nrf2 inh: 21µM*; Pin1 inhibitor: -2%; A549 viability: -20%

How did CCOc1ccc(NS(=O)(=O)c2ccc(NC(=O)c3ccccn3)cc2)cc1 do in these assays?
Nrf2 activator: -1%; Nrf2 inh: 15µM*; Pin1 inhibitor: 12%; A549 viability: -11%

What do the screens show for `Cc1ccc(NC(=O)c2ccc(NS(=O)(=O)/C=C/c3ccccc3)cc2)nc1`?
Nrf2 activator: 2%; Nrf2 inh: 21µM*; Pin1 inhibitor: 1%; A549 viability: -7%

Results for COc1cc(NC(=O)Cn2nc(C(F)(F)F)c(Br)c2C)cc([N+](=O)[O-])c1 ?
Nrf2 activator: 4%; Nrf2 inh: 23µM*; Pin1 inhibitor: 1%; A549 viability: inconclusive

Results for N#Cc1c(NC(=O)CSc2ncn[nH]2)sc2c1CCCC2 ?
Nrf2 activator: -2%; Nrf2 inh: 4.1µM*; Pin1 inhibitor: -1%; A549 viability: -6%

How did O=C(NCCc1ccc(Cl)cc1)C1CCN(S(=O)(=O)c2ccc3[nH]ccc3c2)CC1 do in these assays?
Nrf2 activator: 7%; Pin1 inhibitor: 31%; A549 viability: 10%

How did CC1CC(C)CN(c2ccc(-n3cnnn3)cc2[N+](=O)[O-])C1 (stereo not drawn) do in these assays?
Nrf2 activator: 0%; Nrf2 inh: 10%; Pin1 inhibitor: 0%; A549 viability: -3%

Results for COc1ccc(-c2nnc(SCC(=O)Nc3cccc(C(F)(F)F)c3)nc2-c2ccc(OC)cc2)cc1 ?
Nrf2 activator: 2%; Pin1 inhibitor: 91%; A549 viability: -2%

How did O=C(O)c1ccccc1SC1=NS(=O)(=O)c2ccccc21 do in these assays?
Nrf2 inh: -3%; Pin1 inhibitor: -15%; A549 viability: -1%

How did Cc1c(Cl)sn(-c2ccc(Cl)cc2)c1=O do in these assays?
Nrf2 activator: 0%; Nrf2 inh: 26µM*; Pin1 inhibitor: 1%; A549 viability: inconclusive

What do the screens show for `C=C(C)CNC(=S)NN=C1c2ccccc2-c2ccccc21`?
Nrf2 activator: 8%; Nrf2 inh: inconclusive; Pin1 inhibitor: 33%; A549 viability: -6%

Results for CCC1(OC(=O)CN(C)C)C(=O)OCc2c1cc1n(c2=O)Cc2cc3c(N)cccc3nc2-1 (stereo not drawn) ?
Nrf2 activator: -1%; Nrf2 inh: 0.65µM*; Pin1 inhibitor: inconclusive; A549 viability: inconclusive

How did COC(=O)C(NC(=O)c1ccccc1Cl)(Nc1ncc(S(=O)(=O)c2ccc([N+](=O)[O-])cc2)s1)C(F)(F)F (stereo not drawn) do in these assays?
Nrf2 activator: 22%; Nrf2 inh: 21µM*; Pin1 inhibitor: inconclusive; A549 viability: -26%

Assay outcomes: PubChem BioAssay, National Center for Advancing Translational Sciences (NCATS)
